Screens deposited in PubChem by several laboratories.
Rows were chosen to be rich in hits. Some 3.4% of all compounds tested hit in one or more screens of this group.
ADAM10 inh = ADAM10 inhibition, QFRET primary screen; recombinant ADAM10, EDANS/DABCYL FRET peptide cleavage, 3 h; actives 0.62% (n = 370,000); inhibition, % at 7 µM; O14672;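 active = inhibition above a per-campaign cutoff equal to the mean of compounds falling between control-based bounds plus 3 SD, cut at about 20% in these data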;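 note: 0% = DMSO wells while the 100% control is not disclosed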
NRP1-CendR mod = modulators of CendR peptide binding to human neuropilin-1 | O14786 | FAM-RPARPAR peptide binding to NRP-1, fluorescence polarization | inhibition, % at 25 µM | actives 0.85% (n = 360,000) | AID 602438;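 active = inhibition or corrected inhibition above about 18%, plus a signal ratio from 0.5 to 1.5, limit read from the data, passing the limit was not always enough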
ADAM17 inh = inhibits human ADAM17; actives 0.83% (n = 370,000); inhibition, % at 6.95 µM; recombinant ADAM17, EDANS/DABCYL FRET peptide cleavage; P78536;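 active = inhibition above the mean of compounds lying between control limits plus 3 SD, set per campaign, cut at about 8.5% in these data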;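 note: 0% = DMSO-only wells as the low control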
HGIII-sPLA2 inh = Inhibits HGIII-sPLA2 liposome hydrolysis, primary screen; QFRET BODIPY PC-A2 liposome hydrolysis, fluorescence; inhibition, % at 12.2 µM; actives 0.56% (n = 370,000);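 active = inhibition above mean plus 3 SD of compounds lying within the high and low control bounds, cut at about 19% in these data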;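 note: 0% = median of test compound wells and 100% = no enzyme DMSO wells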
Target sequence (Q9NZ20 whole entry, looked up): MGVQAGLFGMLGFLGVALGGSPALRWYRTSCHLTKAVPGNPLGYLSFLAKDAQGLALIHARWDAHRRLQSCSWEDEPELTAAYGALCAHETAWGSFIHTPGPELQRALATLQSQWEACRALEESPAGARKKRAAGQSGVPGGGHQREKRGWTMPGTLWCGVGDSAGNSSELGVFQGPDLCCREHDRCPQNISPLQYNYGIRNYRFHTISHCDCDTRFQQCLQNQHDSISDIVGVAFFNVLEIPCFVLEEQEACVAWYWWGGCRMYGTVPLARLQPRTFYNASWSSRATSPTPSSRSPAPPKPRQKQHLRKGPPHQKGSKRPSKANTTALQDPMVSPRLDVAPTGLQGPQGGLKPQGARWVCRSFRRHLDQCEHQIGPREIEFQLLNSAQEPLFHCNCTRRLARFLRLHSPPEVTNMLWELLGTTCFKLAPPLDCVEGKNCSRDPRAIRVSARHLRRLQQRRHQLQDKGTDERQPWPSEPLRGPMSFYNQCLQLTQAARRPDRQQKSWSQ
proKLK7 act = activates the human kallikrein-7 zymogen; purified proKLK7, EDANS-DABCYL substrate fluorescence; 100% is mature enzyme control, 0% vehicle; actives 0.9% (n = 370,000); AID 652039; P49862; activation, % at 7 µM;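 active = activation above the mean of all tested compounds plus 3 SD, computed per campaign excluding outliers beyond control limits, cut at about 13% in these data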
Active calls of the source: *; nt = no result shown.

SMILES	ADAM10 inh	NRP1-CendR mod	ADAM17 inh	HGIII-sPLA2 inh	proKLK7 act
Cc1cc(Br)cn2c(Cc3ccccc3)c(C3CCCCC3)nc12	0.2	12.8	0.4	-16.3	0.1
COC(=O)C[C@@H]1CC[C@H]2[C@H](COc3ccc(NC(=O)Nc4ccc(C#N)cc4)cc3C(=O)N2C)O1	-8.0	nt	-4.9	-15.7	0.4
CCCCOCCCNC(=O)C[C@H]1C[C@@]2(C(=O)OC)C(=C[C@H](C3CCCC3)O[C@@H]2C)N(Cc2ccco2)C1=O	5.4	nt	5.6	-16.2	-0.4
Cc1cc(NS(=O)(=O)c2ccc(NC(=O)CSc3nc4sc(C)c(C)c4c(=O)n3Cc3ccco3)cc2)nc(C)n1	4.6	nt	3.1	-32.9	0.3
Cn1cccc1C=NNC(=O)c1cc(-c2ccc(Cl)cc2)n[nH]1	-4.7	nt	-0.9	7.9	-0.2
COc1ccccc1C(=O)N/C(=C\c1cn(S(=O)(=O)N(C)C)c2ccccc12)C(=O)NCCCN1CCOCC1	-0.8	44.0*	-0.1	2.1	0.7
O=C(COc1ccc2ccc(=O)oc2c1)NC(Cc1ccc(Cl)cc1)C(=O)O (stereo unspecified)	-167.9	-0.2	-42.8	1.0	0.9
CCN(CC(O)CON=C1c2ccccc2-c2ccccc21)S(=O)(=O)c1ccc(Cl)cc1 (stereo unspecified)	15.1	9.3	6.5	-44.3	-2.7
Cc1ccc(N2C(=O)c3cccc4cccc(c34)C2=O)cc1	-0.7	5.6	-1.3	-3.0	-0.7
Cc1cc(C)c(S(=O)(=O)/N=C2\C=C(NS(=O)(=O)c3ccccc3)C(=O)c3ccccc32)c(C)c1	8.6	28.4*	1.9	-0.8	-0.5
O=S(=O)(CS(=O)(=O)c1ccc(Br)cc1)c1ccc(Br)cc1	-5.3	nt	-5.7	3.6	0.1
CCC(=O)NNc1nc2c(C)cc(C)cc2s1	4.4	2.6	1.8	-5.5	-0.2
CC(=O)Nc1ccc(NC(=O)C2CC(=O)N=C(N)S2)cc1 (stereo unspecified)	12.1	31.6*	-3.6	7.6	-0.1
COC(=O)C1=C(C)N(Cc2cccc(C(F)(F)F)c2)C(=NCc2ccc(OC)cc2)NC1c1ccccc1C(F)(F)F (stereo unspecified)	3.2	nt	3.2	-7.4	0.0
COc1ccc(C2/C=C\CN(C(=O)C3CCCCC3)CC(=O)N2Cc2ccc(F)cc2)cc1 (stereo unspecified)	-1.0	34.4*	-3.6	3.7	1.2
O=C(COC(=O)c1ccc2[nH]c3c(c2c1)CCCC3)Nc1ccccc1Cl	-12.1	-4.7	-0.5	-5.1	0.2
CCCCOc1ccc(C2(C)NC(=O)NC2=O)cc1 (stereo unspecified)	-1.7	-2.0	-3.3	-0.2	0.2
CC1CCN(CCCNC(=O)CN2C(=O)CSc3ccc(S(=O)(=O)N4CCOCC4)cc32)CC1	-0.3	8.8	-4.2	1.3	0.6
CC(C)(C)n1cnc2cc(NS(=O)(=O)c3ccccc3)ccc21	-5.8	22.9*	-1.6	-12.7	-0.1
O=c1[nH]c(=O)n(Cc2ccccc2)c2nc(-c3ccc(Oc4ccc(F)cc4)c([N+](=O)[O-])c3)n(CCO)c12	18.1	26.5*	5.8	-22.3	-0.2
NC(=O)C1CC(=O)N(c2ccc(OCC(=O)N3CCCC3)cc2)C1 (stereo unspecified)	0.4	27.6*	0.4	-6.2	0.2
O=C(Nc1nc2ccccc2[nH]1)c1ccc(Br)o1	-10.3	-1.2	-6.3	34.6*	-0.9
O=c1[nH]c(=O)n(C2OC(CO)C(O)C2O)c2c1CCCC2 (stereo unspecified)	-2.0	22.9*	-1.2	1.5	0.6
CNC(=S)NNC(=O)c1ccccc1Cl	10.6	25.2*	6.1	3.3	-0.3
O=c1cc(-c2ccccc2)[nH]c2ccc(F)cc12	-43.5	22.7*	-12.7	10.5	0.8
Cc1ccn(CCC(=O)N2CCc3ccccc32)n1	10.1	19.7*	4.3	-3.7	-0.4
CC1CCN(S(=O)(=O)c2ccc(NC(=O)Cn3nnc(-c4ccccc4)n3)cc2)CC1	19.3	-17.1	10.1*	-18.5	0.7
CNC(=S)NN(c1ccccc1)c1ccccc1	nt	43.8*	nt	nt	nt
Nn1c(SCC(=O)NCCC2=CCCCC2)nnc1C1CCCCC1	-14.5	3.5	-5.0	1.3	0.1
CCC(C)NC(=O)CSc1ccc(Cl)cc1 (stereo unspecified)	-4.3	-6.5	-3.7	1.4	0.4
